{"source": "the supplement of paper PMC6555819", "data": [{"system": "PXR:RXRa (NR concentration 270 nM, RXRa partner concentration 90 nM)", "test": "PBM binding z-score (relative to random genomic background probes); higher = stronger binding; sequences stand for … in GC…GCGATTGACAGCGTAGAATGAAGG", "summary_of_the_method": "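Regression normalization was applied to scanned fluorescence from custom Agilent 4×180K protein-binding microarrays. Before scanning, arrays were incubated 1 h with ligand-free nuclear receptor dimers, and binding was detected with antibodies against each partner (one per run). Binding z-scores use the random background probes as reference.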", "values": [{"sequence": "ATCTCTAGGTGAAGTTCAGTGAAAGATCGATAGA", "PBM binding z-score": 0.872}, {"sequence": "CCGACTGGGGCAGAAAGTTTACCATACCATCCGG", "PBM binding z-score": -0.282}, {"sequence": "ACAGACAGGTGATGAAGGTAACTAAGGCTATCAT", "PBM binding z-score": 0.0666}, {"sequence": "GCATGTAGATCAAGGTTAAGAAAGACTAAGCTAA", "PBM binding z-score": 0.293}, {"sequence": "TCTTGTAGATCAACAGGAGGTCAAGAAAGATCGA", "PBM binding z-score": 3.74}, {"sequence": "CTTGCTAGGTCAATGGTCAGCTAAAGCAGCTCGC", "PBM binding z-score": 0.794}, {"sequence": "TCGAGTAGGTTCGTCGGGGCATTCAGCCAACATA", "PBM binding z-score": 0.391}, {"sequence": "ATCTCTGGGTAACAAGTTCAGTGAAAGAGAGGAC", "PBM binding z-score": 1.87}, {"sequence": "TAGCCCAGGTCAGATCGGGCCAGTATACGCTATA", "PBM binding z-score": 1.48}, {"sequence": "TGTCAAAGTTCAATGGTAACGTAAGTATCCACAC", "PBM binding z-score": 3.89}, {"sequence": "CGAACGAGGGCATGAGTTGATAGCAAATGCCGAT", "PBM binding z-score": 0.562}, {"sequence": "CGTCCAAGGTCATAGGAGGTCAGGGAAGACAGAT", "PBM binding z-score": 6.9}, {"sequence": "GCTGCTTGGTCAACTGATGGTCAGCTAAAGCTCG", "PBM binding z-score": -0.491}, {"sequence": "ATCTCTAGGAAACCAAGTTCAGTGAATGCCGAAC", "PBM binding z-score": 1.17}, {"sequence": "CCTGCTAGGTCATGGTCATCTAATCTACAGTATG", "PBM binding z-score": 1.53}, {"sequence": "TAGCCTATGTCATTGGGCCAGTATAGTACGCATC", "PBM binding z-score": -0.188}, {"sequence": "CGAACTAGGTCAGAACAGGACACTGAAGGATGAT", "PBM binding z-score": 0.996}, {"sequence": "GCTCGGAGGACAAGGTCAGATCTTTGTCCGTAGA", "PBM binding z-score": 1.87}, {"sequence": "AGAATGAGGTTATTACGATCAGGGAATTGCGGTC", "PBM binding z-score": 1.26}, {"sequence": "TCATATACGTAAAAGGTGAAAGTCGGTGTGGTAA", "PBM binding z-score": 1.35}, {"sequence": "CCTAGTGGGCCACGAAAGGTCATTGATTCAGTGA", "PBM binding z-score": 5.35}, {"sequence": "TCTTGTAGTTCAATAGAGGTTAAGAAAGTGCGCT", "PBM binding z-score": 4.2}]}]}
